Hits are enriched below; roughly 9.5% of the tested compounds scored in any of these assays.
Tau fluor cs: Counterscreen qHTS for Inhibitors of Tau Fibril Formation, Fluorescence Polarization | actives 0.93% (n = 280,000) | AID 1463, 2008 | Potency, µM (titrated, usually from 57.7 µM) | tau K18 P301L Alexa594 fluorescence, heparin fibrillization; also: nearly all actives have a fitted effect of over 55% in size
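Human K18 P301L tau (15 uM unlabeled plus 0.24 uM Alexa 594-labeled, final) in 100 mM sodium acetate pH 7 was mixed with compound and 20 uM heparin and incubated 6 hr at 37 C.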
NPSR antagonist: qHTS Assay for Antagonists of the Neuropeptide S Receptor: cAMP Signal Transduction. Q6W5P4. CHO-NPSR cells, cAMP TR-FRET, antagonist mode. Potency, µM (top dose mostly 38.3 µM), most hits filed as inhibitors. actives 1% (n = 220,000); also: nearly all actives have a fitted effect of over 50% in size
Tau fibril ThT: qHTS for Inhibitors of Tau Fibril Formation, Thioflavin T Binding. Microtubule-associated protein tau (Homo sapiens), P10636. actives 2.1% (n = 270,000). AID 1460, 2008. Potency, µM (highest dose often 57.4 µM), usual class: inhibitors. recombinant tau K18 P301L (four-repeat tau fragment), heparin-induced fibrillization, ThT fluorescence; also: nearly all actives have a fitted effect of over 55% in size
Target sequence (P10636 561-689 P618L limits assumed): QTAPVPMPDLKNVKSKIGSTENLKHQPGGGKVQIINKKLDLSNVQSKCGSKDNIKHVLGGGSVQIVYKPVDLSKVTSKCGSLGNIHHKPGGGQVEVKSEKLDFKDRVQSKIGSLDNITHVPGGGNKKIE
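Tau K18 P301L fragment (15 uM unlabeled plus 0.24 uM Alexa 594-labeled) in 100 mM sodium acetate pH 7 with compound, fibrillization induced by 20 uM heparin for 6 hr at 37 C. Thioflavin T (30 uM) added, fluorescence read after 1 hr (ex 450, em 510 nm).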
ALDH1A1 inh: qHTS Assay for Inhibitors of Aldehyde Dehydrogenase 1 (ALDH1A1). Aldehyde dehydrogenase 1A1 (Homo sapiens), P00352. Potency, µM (doses to about 75.3 µM), most hits filed as inhibitors. Purified ALDH1A1, NADH fluorescence, propionaldehyde substrate. actives 7.3% (n = 220,000); active = well fitted inhibition curve with a large enough effect, not every such curve was filed as active; inconclusive = small, poorly fitted or top-dose-only effect, or another doubt; inactive = no such curve, though single readings can be large or run the other way
HPGD block: qHTS Assay for Inhibitors of HPGD (15-Hydroxyprostaglandin Dehydrogenase); Potency, µM, hits mostly inhibitors; purified HPGD, NADH fluorescence kinetic, PGE2 substrate; 15-hydroxyprostaglandin dehydrogenase [NAD(+)] (Homo sapiens), P15428; actives 4.3% (n = 150,000); AID 894, 2007; active = well fitted inhibition curve with a large enough effect, not every such curve was filed as active; inconclusive = small, poorly fitted or top-dose-only effect, or another doubt; inactive = no such curve, though single readings can be large or run the other way
Target sequence (P15428 whole entry, looked up): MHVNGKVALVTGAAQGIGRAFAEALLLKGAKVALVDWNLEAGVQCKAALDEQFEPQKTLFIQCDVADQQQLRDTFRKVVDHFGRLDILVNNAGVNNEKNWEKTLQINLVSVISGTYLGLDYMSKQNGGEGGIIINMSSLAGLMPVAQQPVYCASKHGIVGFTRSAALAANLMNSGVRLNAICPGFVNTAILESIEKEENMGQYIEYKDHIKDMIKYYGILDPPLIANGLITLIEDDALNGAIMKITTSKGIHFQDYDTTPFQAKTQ
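NADH formation kinetics: reaction with 30 uM PGE2 and 1 mM NAD+ (final), 20 nM enzyme, Tris-HCl pH 8 with Tween 20, after 15 min compound preincubation at room temperature. Fluorescence change, last versus first of five reads.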
Tau fibril FP: qHTS for Inhibitors of Tau Fibril Formation, Fluorescence Polarization. K18 P301L tau heparin fibrillization, Alexa594 FP, 6 h. actives 0.39% (n = 280,000). Potency, µM (top dose mostly 57.7 µM), usual class: inhibitors; also: nearly all actives have a fitted effect of over 55% in size
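Compound effects on tau fibrillization are measured by Alexa 594 fluorescence polarization (ex 555, em 632 nm). K18 P301L tau is used at 15 uM with 0.24 uM labeled tracer, and 20 uM heparin induces aggregation over 6 hr at 37 C.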
A number is an active result; . = inactive; ? = inconclusive; / = no result shown; [ ] = dose if it differs, or a comment. Unless noted, calls follow the shape of the dose curve; as a rule, active = well fitted curve in the direction sought with a large enough effect; inconclusive = small, poorly fitted or top-dose-only effect, or another doubt; inactive = no such curve, though single readings can be large; an effect the other way counts as inactive or inconclusive.

SMILES	Tau fluor cs	NPSR antagonist	Tau fibril ThT	ALDH1A1 inh	HPGD block	Tau fibril FP
CC(C)Cn1c2c(c(O)c(C(=O)Nc3ccc(F)cc3)c1=O)CCCC2	.	.	.	?	/	.
COC(=O)c1cnn(-c2ccc(F)cc2F)c1/C=N/NC(N)=S	.	.	/	/	/	.
CCc1cc(C(=O)COc2ccc(F)cc2)c(O)cc1O	.	.	?	.	/	.
Cc1ccc(/C=N/n2cnc3sc(-c4ccccc4)cc3c2=O)o1	.	.	?	32µM	?	.
Cc1cccc(NC(=S)NC2CCN(Cc3ccccc3)CC2)c1C	.	.	.	.	.	.
O=c1c2c3c(sc2ncn1/N=C/c1ccco1)CCCC3	.	.	.	?	.	.
COc1ccc(C2NC(=S)NC(C)=C2C(=O)Nc2ccccn2)cc1OC (stereo unspecified)	.	.	.	.	.	.
Cc1ccc(-n2c(CCC(=O)O)ccc2-c2cccs2)cc1	.	.	?	?	.	.
COc1ccc(-c2cc(-c3cc(F)ccc3O)[nH]n2)cc1OC	25µM[quencher]	?	?	.	.	?
Cc1ccc(N=Nc2c(C)[nH][nH]c2=O)c(C)c1	.	.	8.9µM	.	.	.
O=C(COc1ccccc1)Nc1nnc(-c2ccc(Cl)s2)o1	.	.	.	?	?	.
O=C(c1ccc(S(=O)(=O)N2CCCCC2)cc1)N1CCCc2ccccc21	.	.	.	?	.	.
Cc1ccc(-c2cn(-c3ccccc3)c(SCC(=O)NC3CCS(=O)(=O)C3)n2)cc1C (stereo unspecified)	.	.	.	14.1µM	.	.
CC1=C(C(N)=O)C(c2cccs2)n2nc(-c3cccc(C)c3)nc2N1 (stereo unspecified)	.	.	.	.	.	.
COc1ccc(OC)c(CNC(=O)c2ccc3c(c2)c(C)c(C)n3Cc2ccc(Cl)cc2)c1	.	/	.	/	/	.
CC(=O)c1ccc(N2CCN(c3nc4ccccc4c4nc(-c5cccc(C)c5)nn34)CC2)cc1	.	/	.	/	/	.
Cc1nnc(SC2CC(=O)N(c3ccccc3)C2=O)s1 (stereo unspecified)	.	.	?	0.71µM	13µM	.
CCOC(=O)C1CCCN(S(=O)(=O)c2ccc(Br)c(OC)c2)C1 (stereo unspecified)	.	.	.	11.2µM	.	.
CCc1ccc(N(C(=O)c2csnn2)C(C(=O)NC(C)(C)C)c2cccnc2)cc1 (stereo unspecified)	.	.	.	13µM	/	.
COc1ccc(NC(=S)Nc2cccc3cnccc23)cc1	.	.	?	25µM	.	?
Cn1cnnc1Sc1ccc(/C=C(\CC(=O)O)c2nc3ccccc3s2)cc1[N+](=O)[O-]	.	.	?	20µM	/	.
CC(C)c1ccc(NC(=O)c2cccc(Br)c2)cc1	.	.	.	.	/	.
COc1ccc(NC(=O)CC2C(=O)N(C)C(=S)N2CCc2ccccc2F)cc1 (stereo unspecified)	?	.	.	3.98µM	/	.
CN(C)/C=C1\NC(=S)N(c2ccccc2)C1=O	.	.	.	?	/	.
CNC(=O)c1c(N)sc2c1CCCCC2	.	.	17.8µM	25.1µM	31.6µM	?
SMILES	Tau fluor cs	NPSR antagonist	Tau fibril ThT	ALDH1A1 inh	HPGD block	Tau fibril FP
COc1cc(CNc2ccc3[nH]c(=O)[nH]c3c2)cc(Br)c1OCC(=O)NC(C)(C)C	?	.	?	0.32µM	?	.
Cc1ccc(S(=O)(=O)Oc2ccc(N=Nc3ccc(-c4ccc(N=Nc5c(O)ccc6cc(S(=O)(=O)O)cc(S(=O)(=O)O)c56)c(C)c4)cc3C)cc2)cc1	/	/	/	?	.	/
Cc1[nH]c2ccccc2c1/C=N/NC(=O)c1cccs1	18µM[quencher]	.	11µM	?	/	.
CCOC(=O)C(=O)Nc1nnc(C2CCCCC2)s1	.	.	.	31.6µM	15.8µM	.
Cc1nc(NCCc2ccc(F)cc2)c(C#N)c(C)c1[N+](=O)[O-]	.	.	.	?	.	.
CC(=O)N1CCOc2cc(S(=O)(=O)NCc3ccccc3Cl)c(Cl)cc21	.	/	.	/	/	.

Screens as filed in PubChem BioAssay.
